Screening results: PubChem BioAssay, several laboratories
Pyk2 oligo antag = antagonists of human Pyk2 oligomerization | Q293 cells, Pyk2 FERM NanoBiT luminescence; stronger effect = lower value | AID 1347419 | z-score (the deposit names both 25 µM and 10 µM) | 0.83% of 99,000 active;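 active means Z-score of -3 or lower, scaled per plate to the spread of control and sample wells; inactive means z-score above -3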;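 further: negative z-score means lost luminescence so less FERM oligomerization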
Cav3 T inh = human Cav3.2 channel inhibition, primary screen; 4% of 100,000 active; Cav3.2-expressing cells, Fluo-4 calcium fluorescence FDSS; stronger effect = lower value; O95180; B-score at 10 µM;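 active means single-dose well whose peak fluorescence ratio is a statistical outlier from its plate by either plate-standardised score or position-corrected B-score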
M1 antagonist = antagonists of rat M1 muscarinic receptor. P08482. CHO-M1 cells, Fluo-4 calcium, ACh EC80 antagonist mode; stronger effect = lower value. B-score at 10 µM. 3.4% of 64,000 active;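 active means calcium fluorescence response, raw or row-and-column corrected B-score, differing from the plate sample mean either way at a set confidence level, mostly lower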
Target sequence (P08482 whole entry, looked up): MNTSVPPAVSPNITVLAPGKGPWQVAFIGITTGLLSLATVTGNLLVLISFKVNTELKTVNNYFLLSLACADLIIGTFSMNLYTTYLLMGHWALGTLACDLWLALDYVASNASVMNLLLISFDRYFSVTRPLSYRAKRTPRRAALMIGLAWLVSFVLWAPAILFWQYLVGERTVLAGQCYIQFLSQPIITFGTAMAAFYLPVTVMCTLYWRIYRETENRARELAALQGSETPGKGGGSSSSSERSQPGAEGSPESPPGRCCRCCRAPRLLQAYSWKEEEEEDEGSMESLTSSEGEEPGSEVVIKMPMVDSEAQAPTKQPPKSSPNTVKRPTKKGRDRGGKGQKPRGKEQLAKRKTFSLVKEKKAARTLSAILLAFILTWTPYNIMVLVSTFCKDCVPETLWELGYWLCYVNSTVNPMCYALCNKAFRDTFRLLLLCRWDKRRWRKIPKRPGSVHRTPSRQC
M1 ag = agonists of M1 muscarinic receptor | CHO-M1 cells, Fluo-4 calcium fluorescence, agonist mode; stronger effect = higher value | B-score at 10 µM | 3% of 64,000 active;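 active means fluorescence rise, raw or as B-score row- and column-corrected plate score, outside the 99.7% band of its plate's samples, either direction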
Numbers stand for hits; . = inactive; / = no result shown. In the library only some 7.1% were active in any assay of this set; here they are far more common.

SMILES | Pyk2 oligo antag | Cav3 T inh | M1 antagonist | M1 ag
COc1ccc(C2CC(=O)N3C(=C2C#N)SCC3(O)c2ccccc2)cc1 (centres undefined) | . | -6.04 | . | .
COCCCN1C(=O)c2[nH]nc(-c3cc(C)cc(C)c3O)c2C1c1ccc(O)c(OC)c1 (centres undefined) | . | / | . | .
Cc1c(C(=O)O)sc(=S)n1-c1ccccc1 | . | . | . | .
CN(C)c1ccc(NC(=O)CC(NCc2ccccn2)C(=O)O)cc1 (centres undefined) | . | / | / | /
Cc1ccc(NCc2nnc(SCC(=O)Nc3ccccc3)n2CC2CCCO2)c(C)c1 (centres undefined) | . | -4.48 | . | .
COc1ccc(Cl)cc1NC(=O)CN(c1ccccc1)S(=O)(=O)N(C)C | . | -10 | . | .
Brc1ccc(CSc2nnc(-c3ccccn3)n2Cc2ccco2)cc1 | . | -5.11 | . | .
O=C(Nc1nc2c(ccc3ccccc32)s1)c1ccco1 | -3.32 | . | . | .
CCc1ccc2nc(N3C(=O)C(O)=C(C(=O)c4ccco4)C3c3cccs3)sc2c1 (centres undefined) | . | -4.25 | / | /
COc1cccc(C(=O)OC(C)CN2CCCC2)c1 (centres undefined) | . | . | . | .
Clc1ccc2nc(SCc3nnc(-c4ccccc4)o3)[nH]c2c1 | . | / | . | .
CCOc1cc(N(CC)CC)ccc1/C=C(/C#N)c1nc2ccccc2[nH]1 | -3.12 | / | / | /
COc1ccc(CN2CCn3ncc(C(=O)Nc4cc(C)cc(C)c4)c3C2=O)cc1 | . | . | / | /
CCOC(=O)C(=Cc1ccc(F)cc1)C(=O)OCC | / | . | / | /
Cc1cc(NC(=O)C(C)C)ncc1NC(=O)Cc1ccccc1 | . | -4 | . | .
CCOC(=O)Nc1nc(-c2ccccc2)c(C(=O)c2ccc(Cl)cc2)s1 | -3.4 | . | / | /
Cc1cc(C(=O)CN2C(=O)NC3(CCCc4ccccc43)C2=O)c(C)n1Cc1ccccc1 (centres undefined) | . | -4.4 | / | /
CCOC(=O)c1c(C)[nH]c(C(=O)COC(=O)C2(C)CC2(Cl)Cl)c1C (centres undefined) | . | . | / | /
O=C(NCc1ccc(Cl)cc1)c1noc2c1CCCCC2 | . | -5 | . | .
C[C@@H]1CC[C@@]2(O[C@@H](CCO)C[C@H](O)[C@H]2O)O1 | / | . | / | /
O=C(CNS(=O)(=O)c1ccc(Br)cc1)N1CCN(c2ccc(F)cc2)CC1 | . | -7.8 | / | /
CCOc1ccc(NC(=O)c2oc3ccccc3c2NC(=O)C(C)C)cc1 | / | / | . | .
Cc1ccc(C(=O)n2cnnc2N)cc1 | . | . | / | /
CCOC(=O)C1C(=O)OC(C)(C)C1C(C)C(=O)c1ccccc1 (centres undefined) | . | . | / | /
Cc1oc(-c2cccc(Cl)c2)nc1CN1CCC(C(=O)NCc2ccco2)CC1 | . | -4.31 | . | .
SMILES | Pyk2 oligo antag | Cav3 T inh | M1 antagonist | M1 ag
COC(=O)c1c(C)oc2ccc(NS(=O)(=O)c3cccs3)cc12 | . | -4.9 | . | .
CCOC(=O)c1cc2c(=O)n3cccc(C)c3nc2n(CCOC)c1=NC(=O)c1ccncc1 | / | / | . | .
Cc1ccc(-c2noc(CCC(=O)NCCc3ccccc3Cl)n2)cc1 | . | . | . | .
COc1nc2c(C)cccc2cc1-c1noc(-c2ccncc2)n1 | / | / | . | .
COc1cc2c(cc1NS(=O)(=O)N1CCCC1)oc1ccccc12 | . | -5.58 | / | /
O=C(Cn1c(=O)c2c(ncn2Cc2ccccc2)n(Cc2ccccc2)c1=O)N1CCc2ccccc21 | . | . | / | /
Cc1cc(C)c(S(=O)(=O)N2CCCCC2)c(C)c1N(C)S(=O)(=O)c1ccccc1 | . | -4.3 | / | /
CN(C(=O)c1cccc(Nc2ccc(-c3ccc4c(c3)OCCO4)nn2)c1)C1CCCCC1 | -3.6 | -3.8 | / | /
COCCn1c(N)c(C(=O)OCc2ccccc2)c2nc3ccccc3nc21 | . | . | . | .
CCc1ccc(-c2nc(CN3CCC(C(=O)NCc4ccccc4OC)CC3)c(C)o2)cc1 | . | -8.62 | . | .
CCOC(=O)NC(=O)CN1C(=O)NC(C)(c2ccccc2)C1=O (centres undefined) | . | . | 2.1 | .
CCOC(=O)COc1ccccc1C1Nc2ccccc2C(=O)N1c1cccc(Cl)c1 (centres undefined) | . | . | / | /
Cn1c(SCC(=O)c2ccccc2)nnc1-c1cccc(N)c1 | . | . | / | /
CCOC(=O)/C=C/S(=O)(=O)c1ccc(NC(C)=O)cc1 | . | . | 1.9 | .
CC(C)CNS(=O)(=O)c1ccc(CCC(=O)Nc2cc(Cl)ccc2Oc2ccccc2)cc1 | . | -6.16 | / | /
CCOC(=O)c1ccc(NC(=O)CSc2nc(NC(=O)c3ccccc3)c3c(C)c(C)oc3n2)cc1 | . | . | / | /
CC(C)NC(=O)CSc1nc(Cc2cccs2)nc2ccccc12 | . | . | / | /
